# Source: PubChem
# A selection: hits, their analogues and other compounds. The true share with any hit is near 3%.
# GDH-TPI counter-1 = GDH-TPI coupled enzyme inhibition counter-screen. GDH-TPI coupled enzyme counterscreen, NADH absorbance. inhibition, % at 4.8 µM. 1.2% of 360,000 active; in the data active = inhibition above about 30%;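 note: 0% = DMSO wells and 100% = wells lacking the enzyme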
# FBA Mtb inh = inhibitors of M. tuberculosis fructose-bisphosphate aldolase. inhibition, % at 1 µM. 2.3% of 360,000 active. purified M. tuberculosis FBA, fluorescence read-out;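 note: 0% = vehicle and 100% = reference inhibitor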
# BioA inh = inhibitors of Mycobacterium tuberculosis BioA enzyme; purified M. tuberculosis BioA enzyme, plate reader; inhibition, % at 9.99 µM; 0.096% of 360,000 active; in the data active = inhibition above about 40%
# FadD28 FP inh = blocks FadD28 binding to the bisubstrate probe; fluorescence polarization; inhibition, % at 12.5 µM; 0.22% of 360,000 active; AID 588549; in the data active = inhibition above about 8.5%, passing the limit was not always enough
# Rv3671c protease = inhibits the M. tuberculosis serine protease Rv3671c | P9WHR9 | inhibition, % at 5.96 µM | 0.048% of 320,000 active; in the data active = inhibition above about 38%;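 note: extracellular domain of Rv3671c used as enzyme; 0% = enzyme with DMSO and 100% = no enzyme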
# Target sequence (P9WHR9 whole entry, looked up, the tested form may be a part): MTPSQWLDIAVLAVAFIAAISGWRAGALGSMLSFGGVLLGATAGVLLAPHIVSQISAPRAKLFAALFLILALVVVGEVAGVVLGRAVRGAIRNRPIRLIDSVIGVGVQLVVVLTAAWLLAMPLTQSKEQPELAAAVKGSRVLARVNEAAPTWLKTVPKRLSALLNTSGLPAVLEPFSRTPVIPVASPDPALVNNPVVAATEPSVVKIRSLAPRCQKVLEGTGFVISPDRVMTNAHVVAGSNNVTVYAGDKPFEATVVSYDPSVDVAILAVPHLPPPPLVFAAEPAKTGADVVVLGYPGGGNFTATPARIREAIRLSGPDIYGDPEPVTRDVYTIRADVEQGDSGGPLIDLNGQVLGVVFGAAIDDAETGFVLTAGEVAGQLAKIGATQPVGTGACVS
# Mtb FBA confirm = confirmation of M. tuberculosis fructose-bisphosphate aldolase inhibitors | shares compounds with FBA Mtb inh | 78% of 5,600 active | purified M. tuberculosis FBA, fluorescence read-out | AID 651616 | inhibition, % at 1 µM;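 note: 0% = vehicle wells and 100% = reference inhibitor wells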
# GDH-TPI counter-2 = GDH-TPI inhibition counter-screen for FBA inhibitors; shares compounds with FBA Mtb inh; GDH-TPI coupled enzyme counterscreen, fluorescence; inhibition, % at 1 µM; 81% of 5,600 active; AID 652141; in the data active = inhibition above about 10%
# GDH-TPI dose = counter-screen for M. tuberculosis FBA inhibitors: GDH-TPI dose response | shares compounds with FBA Mtb inh | GDH-TPI coupled enzyme assay, fluorescence, artifact counterscreen | IC50, µM | 79% of 170 active; call rule not given here
# * hit, by the source's call; x = not tested or not shown; + = active, no number. Cut-off read from the data, not from the text of the source, unless noted: active = inhibition above about 27%; inactive = the rest.
SMILES,GDH-TPI counter-1,FBA Mtb inh,BioA inh,FadD28 FP inh,Rv3671c protease,Mtb FBA confirm,GDH-TPI counter-2,others
C[C@@H]1CN([C@@H](C)CO)C(=O)c2cc(NC(=O)c3ccccc3)ccc2O[C@@H](C)CCCCO[C@@H]1CN(C)S(=O)(=O)c1cn(C)cn1,x,x,0.5,x,x,x,x,
CCC1CCCCN1Cc1c(O)ccc2c(=O)c(-c3ccccc3OC)coc12 (stereo unspecified),8.4,83.4*,-0.4,-1.0,-0.8,42.6*,30.8*,
c1ccc2nc(-c3nc4ccccc4o3)ccc2c1,19.5,69.2*,-1.3,-0.1,-7.7,117.9*,104.4*,
COc1ccc(C)cc1S(=O)(=O)Nc1cccc(-c2cn3cccnc3n2)c1,12.1,89.3*,-0.5,-10.2,-1.6,4.7,-6.4,
CCCCn1nc2cc(C(=O)N[C@H](C)C3CCCCC3)ccc2c1OCC,-4.0,53.2*,-0.6,-4.1,-6.9,45.1*,38.9*,
Cc1onc(-c2ccccc2)c1C(=O)Nc1nnc(C(C)C)s1,1.4,-1.4,0.1,-1.0,-5.8,x,x,
CN(c1ccccc1)c1nc(N)c(C#N)c(CC#N)c1C#N,24.2,0.6,7.0,-0.1,-3.2,x,x,
Cc1cc(-c2nc3ccccc3o2)c2ccccc2n1,23.4,33.6*,-1.0,-3.1,-23.9,14.9,-2.2,GDH-TPI dose=5.72*
Nc1c(C(=O)NCc2ccco2)c2nc3ccccc3nc2n1CCN1CCCCC1,17.7,90.7*,0.3,-2.8,-31.3,13.1,4.6,GDH-TPI dose=1.64*
COC(=O)c1ccc(C(=O)OC)c(NS(=O)(=O)c2ccc(NC(C)=O)cc2)c1,4.1,33.5*,1.3,-4.8,-4.8,71.2*,62.1*,
Cc1cc(/C=N/n2cnnc2)c(C)n1-c1ccccc1,7.5,10.7,x,-2.5,3.6,x,x,
C[C@@H]1CN([C@H](C)CO)C(=O)c2cc(NC(=O)Nc3ccc(C(F)(F)F)cc3)ccc2O[C@@H](C)CCCCO[C@@H]1CN(C)Cc1ccc(C(=O)O)cc1,x,x,0.3,x,x,x,x,
CC12CCC(=O)N1c1c(sc3nc(N4CCOCC4)c4c(c13)CCCC4)C(=O)N2 (stereo unspecified),27.4,63.2*,27.9,-3.5,9.3,121.6*,112.6*,
Cc1noc(C)c1S(=O)(=O)Nc1cccc2c1O[C@H](CN(C)C(=O)NC(C)C)[C@H](C)CN([C@@H](C)CO)C2=O,x,x,-0.1,x,x,x,x,
O=C(COC(=O)c1ccccc1NCCO)NCC1CCCCC1,7.0,71.2*,-1.2,-0.5,-1.9,100.5*,75.6*,
CN(Cc1cn(-c2ccccc2)nc1-c1cc2ccccc2o1)C(=O)CCC(=O)O,4.8,45.5*,x,0.6,-5.7,-4.8,-4.2,
CC1(C)CC(=O)c2sc(NC(=O)CN3CCOCC3)nc2C1,14.8,5.7,-1.9,1.5,1.9,x,x,
Cc1ccccc1NC(=O)CN1C(=O)S/C(=C\c2ccc(-c3cc(C(=O)O)ccc3C)o2)C1=O,3.8,-3.0,x,-1.2,x,x,x,
CCCn1nc2cc(C(=O)NCc3ccc(C)cc3)ccc2c1OCC,1.4,52.0*,1.0,-3.1,-3.9,85.6*,62.9*,
COc1ccc(OC)c(/C=N/Nc2nc(C)cc(=O)[nH]2)c1,22.4,49.1*,1.3,-2.9,-1.3,194.2*,173.4*,
COc1cccc(CN(C(=O)c2ccc([N+](=O)[O-])cc2)C2CCS(=O)(=O)C2)c1 (stereo unspecified),12.0,63.8*,0.6,-0.6,4.4,100.7*,79.4*,
COc1ccc(/C=C/C(=O)Nc2cc(=O)n(C)c(=O)n2C)cc1,27.1,0.1,1.0,-2.0,-6.4,x,x,
COc1ccc(S(=O)(=O)N(CC(=O)O)c2ccccn2)cc1,4.5,21.8,-1.7,-1.2,4.5,x,x,
Cc1ccc(Cc2c(C)c(C#N)c3[nH]c4ccccc4n3c2=O)cc1,-5.3,47.8*,0.8,-1.5,13.2,95.5*,64.6*,
CCN(C[C@H]1[C@@H](c2ccccc2)[C@H](CO)N1C(C)=O)C(=O)c1ccccn1,x,x,-2.8,x,x,x,x,
SMILES,GDH-TPI counter-1,FBA Mtb inh,BioA inh,FadD28 FP inh,Rv3671c protease,Mtb FBA confirm,GDH-TPI counter-2,others
CO[C@H]1CC[C@@H]2CCOc3ccc(C#N)cc3C(=O)N(C)C[C@H](C)C(=O)N(C)C[C@H]1O2,x,x,2.6,x,x,x,x,
CCOC(=O)/C=C/[C@H]1CCc2cccc(Cl)c2O1,-3.6,67.1*,-0.6,0.3,-3.5,8.7,7.0,
O=C(Nc1ccc(F)cc1)c1ccc2snnc2c1,5.3,45.6*,6.3,-2.2,-7.4,121.5*,114.2*,
CN(C)C(=O)C[C@@H]1CC[C@@H]2[C@H](COC[C@@H](O)CN2CC2CC2)O1,x,x,-2.4,x,x,x,x,
C[C@@H]1CN([C@H](C)CO)C(=O)Cc2cc(NS(C)(=O)=O)ccc2O[C@@H]1CN(C)C(=O)Nc1ccccc1,x,x,3.8,x,x,x,x,
C[C@@H](O)C#Cc1cnc2c(c1)C(=O)N([C@@H](C)CO)C[C@H](C)[C@H](CN(C)C(=O)Nc1ccc(C(F)(F)F)cc1)O2,x,x,-2.9,x,x,x,x,
COc1ccccc1CNC(=O)C[C@@H]1CC[C@@H](NC(=O)CC2CC2)[C@H](CO)O1,x,x,2.7,x,x,x,x,
CCN(C(=S)NC(=O)c1ccco1)c1cccc2ccccc12,4.9,29.2*,0.5,-1.9,-0.3,91.6*,72.6*,
CCOC(=O)c1sc2cccc(F)c2c1N,17.8,103.2*,-1.1,-4.5,-8.6,+,197.8*,
O=C(c1ccccc1)N1CCCCCC1,12.9,3.2,x,0.7,-10.2,x,x,
c1ccc2c(c1)CC1(CCCCC1)n1nnnc1-2,12.5,0.2,-3.3,0.4,1.3,x,x,
C[C@@H]1CN([C@H](C)CO)C(=O)c2cccc(NC(=O)NC3CCCCC3)c2O[C@@H]1CN(C)S(=O)(=O)c1cccs1,x,x,0.8,x,x,x,x,
C/C=C/c1ccc2c(c1)[C@H]1[C@H](CCN1C(=O)Cc1cccnc1)[C@H](CO)N2C,x,x,4.6,x,x,x,x,
COc1ccc(OC)c(/C=N/NC(=O)CC2C(=O)NN=C2C)c1 (stereo unspecified),15.2,68.2*,15.7,-0.3,0.0,41.6*,37.7*,
Cc1c(OCC(=O)NCCCN2CCCC2=O)ccc2c3c(c(=O)oc12)CCCC3,20.7,29.1*,-0.3,-0.8,3.1,+,+,
O=C(N[C@@H]1CC[C@@H](CCn2cc(C3(O)CCCC3)nn2)O[C@@H]1CO)c1ccccc1F,x,x,1.9,x,x,x,x,
COc1cc(Cn2c(N)c(C#N)c3nc4ccccc4nc32)cc(OC)c1,17.1,109.4*,-1.6,-1.4,-6.0,+,172.7*,
Cc1ccc(C)c(Cc2c(C)nc3c(C(=O)N4CCOCC4)cnn3c2C)c1,6.3,62.0*,2.6,1.7,-3.5,x,+,
COc1ccc(S(=O)(=O)N(C)C[C@@H]2OCCCC[C@@H](C)Oc3ccc(NS(=O)(=O)c4cccs4)cc3C(=O)N([C@H](C)CO)C[C@H]2C)cc1,x,x,1.1,x,x,x,x,
Cc1csc2nc3cc(C(N)=O)ccc3c(=O)n12,11.4,71.6*,-0.8,-2.2,-0.3,+,+,
CCCSc1nc2cc(OC)c(OC)cc2c(=N)n1CCCN1CCOCC1,7.9,0.2,x,-2.3,3.1,x,x,
